Test results reported in PMC7862700, “An all-to-all approach to the identification of sequence-specific readers for epigenetic DNA modifications on cytosine”.

Legend:
Assay in all cases: DAPPL (digital affinity profiling via proximity ligation, sequencing); 10 mM Tris-HCl pH 7.5, 50 mM NaCl, 1 mM DTT, 4% glycerol, room temperature, 30 min; GST-TFs on glutathione beads, 16-mer random dsDNA library, 0.1% formaldehyde crosslink after washing; high values mean tight binding
Details in all cases: protein: recombinant; tags: N-terminal GST; dsDNA, one strand shown
[1] = target: T1, FEV (Homo sapiens, UniProt Q99581 1-238)
T1 sequence: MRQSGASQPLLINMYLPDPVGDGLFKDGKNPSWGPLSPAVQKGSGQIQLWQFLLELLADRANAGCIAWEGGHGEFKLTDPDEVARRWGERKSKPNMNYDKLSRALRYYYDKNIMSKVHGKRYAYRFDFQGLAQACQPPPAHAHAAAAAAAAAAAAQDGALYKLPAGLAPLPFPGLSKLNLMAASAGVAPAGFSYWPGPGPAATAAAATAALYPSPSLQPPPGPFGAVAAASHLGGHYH
How it was run: (§1)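 A tag-only sample was pooled with DNA-barcoded human transcription factors that had been expressed in yeast as GST fusions and captured on glutathione beads. The pools were incubated for 30 min at room temperature with 200 nmole of a random double-stranded 16-mer DNA library in Tris/NaCl/DTT/glycerol buffer, then washed, crosslinked with 0.1% formaldehyde, proximity-ligated (BsaI/T4 ligase, 1 h, 37 °C), PCR-amplified and sequenced on an Illumina NextSeq500. Binding signal is each hexamer's read frequency for a factor divided by its frequency for the tag-only sample.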

[2] = target: ETV5 (Homo sapiens, UniProt P41161 1-510)
How it was run: as §1

[3] = target: T2, SPIC (Homo sapiens, UniProt Q8N5J4 1-248)
T2 sequence: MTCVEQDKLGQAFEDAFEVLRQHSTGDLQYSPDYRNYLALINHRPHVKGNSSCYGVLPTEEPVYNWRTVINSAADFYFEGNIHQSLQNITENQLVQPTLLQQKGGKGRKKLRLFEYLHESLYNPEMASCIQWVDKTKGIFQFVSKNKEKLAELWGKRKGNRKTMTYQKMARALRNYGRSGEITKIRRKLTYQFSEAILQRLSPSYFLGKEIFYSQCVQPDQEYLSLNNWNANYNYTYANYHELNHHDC
How it was run: as §1

[4] = target: ELF4 (Homo sapiens, UniProt Q99607 1-663)
How it was run: as §1

[5] = target: T3, ELK4 (Homo sapiens, UniProt P28324-2 1-405)
T3 sequence: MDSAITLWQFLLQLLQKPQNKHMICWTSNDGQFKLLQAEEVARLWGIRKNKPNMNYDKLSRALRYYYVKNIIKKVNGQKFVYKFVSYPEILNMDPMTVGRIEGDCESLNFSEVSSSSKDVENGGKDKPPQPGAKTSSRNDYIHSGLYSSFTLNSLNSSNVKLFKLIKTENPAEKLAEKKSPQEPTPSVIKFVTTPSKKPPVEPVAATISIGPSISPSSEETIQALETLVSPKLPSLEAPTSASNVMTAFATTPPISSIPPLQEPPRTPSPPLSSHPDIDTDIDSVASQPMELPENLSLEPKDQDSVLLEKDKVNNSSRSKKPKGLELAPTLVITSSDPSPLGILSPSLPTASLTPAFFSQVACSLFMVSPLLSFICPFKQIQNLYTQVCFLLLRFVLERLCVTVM
How it was run: as §1

[6] = target: T4, ETV2 (Homo sapiens, UniProt O00321 1-342)
T4 sequence: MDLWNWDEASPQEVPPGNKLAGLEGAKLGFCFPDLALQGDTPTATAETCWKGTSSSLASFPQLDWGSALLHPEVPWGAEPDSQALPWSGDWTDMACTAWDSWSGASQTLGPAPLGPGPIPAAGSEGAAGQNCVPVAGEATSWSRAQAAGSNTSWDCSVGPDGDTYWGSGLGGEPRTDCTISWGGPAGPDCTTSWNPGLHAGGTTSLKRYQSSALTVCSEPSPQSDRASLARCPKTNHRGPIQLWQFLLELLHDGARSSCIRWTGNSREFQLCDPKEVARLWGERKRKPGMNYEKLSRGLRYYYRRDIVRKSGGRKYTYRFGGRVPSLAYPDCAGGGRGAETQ
How it was run: as §1

[7] = target: T5, ELF3 (Homo sapiens, UniProt P78545 1-371)
T5 sequence: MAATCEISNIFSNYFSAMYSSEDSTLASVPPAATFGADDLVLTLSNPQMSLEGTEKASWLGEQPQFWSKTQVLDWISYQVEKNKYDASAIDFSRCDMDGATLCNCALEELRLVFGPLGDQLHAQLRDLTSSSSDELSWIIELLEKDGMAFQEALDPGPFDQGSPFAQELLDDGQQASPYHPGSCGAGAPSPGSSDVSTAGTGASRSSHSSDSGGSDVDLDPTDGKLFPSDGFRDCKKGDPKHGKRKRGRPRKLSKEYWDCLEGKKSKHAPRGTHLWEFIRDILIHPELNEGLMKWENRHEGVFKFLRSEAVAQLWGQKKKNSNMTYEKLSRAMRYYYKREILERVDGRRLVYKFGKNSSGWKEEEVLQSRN
How it was run: as §1

[8] = target: CRX (Homo sapiens, UniProt O43186 1-299)
How it was run: as §1

[9] = target: ETV1 (Homo sapiens, UniProt P50549 1-477)
How it was run: as §1

[10] = target: T6, ERF (Homo sapiens, UniProt P50548 1-548)
T6 sequence: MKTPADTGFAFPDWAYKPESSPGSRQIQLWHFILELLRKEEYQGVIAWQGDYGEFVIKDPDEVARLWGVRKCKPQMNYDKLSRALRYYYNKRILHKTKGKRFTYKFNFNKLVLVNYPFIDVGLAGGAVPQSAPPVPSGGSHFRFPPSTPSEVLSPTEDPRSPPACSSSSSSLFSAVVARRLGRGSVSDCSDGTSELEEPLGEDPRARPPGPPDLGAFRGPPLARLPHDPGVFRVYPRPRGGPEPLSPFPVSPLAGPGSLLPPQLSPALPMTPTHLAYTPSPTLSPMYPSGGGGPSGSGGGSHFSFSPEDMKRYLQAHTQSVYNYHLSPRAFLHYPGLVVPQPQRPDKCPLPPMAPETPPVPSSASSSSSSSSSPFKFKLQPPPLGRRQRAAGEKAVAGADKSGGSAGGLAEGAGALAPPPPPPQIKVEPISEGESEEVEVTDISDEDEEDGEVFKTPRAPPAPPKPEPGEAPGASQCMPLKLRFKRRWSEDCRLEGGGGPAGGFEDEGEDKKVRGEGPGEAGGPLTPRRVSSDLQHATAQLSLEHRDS
How it was run: as §1

[11] = target: T7, ETV3L (Homo sapiens, UniProt Q6ZN32 1-361)
T7 sequence: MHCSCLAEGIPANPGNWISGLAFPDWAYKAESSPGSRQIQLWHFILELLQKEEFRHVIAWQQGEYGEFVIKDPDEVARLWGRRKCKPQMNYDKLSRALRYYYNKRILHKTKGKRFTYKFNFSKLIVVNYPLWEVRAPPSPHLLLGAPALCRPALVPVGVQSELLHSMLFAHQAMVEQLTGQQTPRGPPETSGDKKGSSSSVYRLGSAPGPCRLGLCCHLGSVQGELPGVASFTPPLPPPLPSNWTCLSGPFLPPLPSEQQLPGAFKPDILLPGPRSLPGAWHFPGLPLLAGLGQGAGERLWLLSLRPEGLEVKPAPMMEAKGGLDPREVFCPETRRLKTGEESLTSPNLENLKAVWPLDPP
How it was run: as §1

[12] = target: T8, ETS2 (Homo sapiens, UniProt P15036 1-469)
T8 sequence: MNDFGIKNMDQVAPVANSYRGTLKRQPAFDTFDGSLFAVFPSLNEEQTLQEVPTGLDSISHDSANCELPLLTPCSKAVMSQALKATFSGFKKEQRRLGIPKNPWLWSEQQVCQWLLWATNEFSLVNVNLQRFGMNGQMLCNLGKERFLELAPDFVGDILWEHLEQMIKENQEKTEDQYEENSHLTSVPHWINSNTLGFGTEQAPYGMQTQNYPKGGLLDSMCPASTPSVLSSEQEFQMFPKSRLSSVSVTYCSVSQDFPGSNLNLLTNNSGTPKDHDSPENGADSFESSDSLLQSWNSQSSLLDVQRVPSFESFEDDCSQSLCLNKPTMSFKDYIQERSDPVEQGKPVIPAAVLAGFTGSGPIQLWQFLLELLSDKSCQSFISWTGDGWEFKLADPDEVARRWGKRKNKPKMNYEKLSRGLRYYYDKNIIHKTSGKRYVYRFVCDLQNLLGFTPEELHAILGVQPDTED
How it was run: as §1

[13] = target: T9, SPDEF (Homo sapiens, UniProt O95238 1-335)
T9 sequence: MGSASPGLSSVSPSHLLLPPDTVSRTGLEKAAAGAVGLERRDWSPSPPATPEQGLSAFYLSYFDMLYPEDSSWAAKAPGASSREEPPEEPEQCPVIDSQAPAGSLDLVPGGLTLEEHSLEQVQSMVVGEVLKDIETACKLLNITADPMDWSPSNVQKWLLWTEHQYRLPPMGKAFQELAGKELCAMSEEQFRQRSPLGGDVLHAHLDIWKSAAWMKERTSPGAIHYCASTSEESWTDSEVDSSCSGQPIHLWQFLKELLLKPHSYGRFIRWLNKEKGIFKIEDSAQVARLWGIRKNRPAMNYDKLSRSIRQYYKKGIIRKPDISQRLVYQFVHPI
How it was run: as §1

[14] = target: T10, ETV7 (Homo sapiens, UniProt Q9Y603 1-341)
T10 sequence: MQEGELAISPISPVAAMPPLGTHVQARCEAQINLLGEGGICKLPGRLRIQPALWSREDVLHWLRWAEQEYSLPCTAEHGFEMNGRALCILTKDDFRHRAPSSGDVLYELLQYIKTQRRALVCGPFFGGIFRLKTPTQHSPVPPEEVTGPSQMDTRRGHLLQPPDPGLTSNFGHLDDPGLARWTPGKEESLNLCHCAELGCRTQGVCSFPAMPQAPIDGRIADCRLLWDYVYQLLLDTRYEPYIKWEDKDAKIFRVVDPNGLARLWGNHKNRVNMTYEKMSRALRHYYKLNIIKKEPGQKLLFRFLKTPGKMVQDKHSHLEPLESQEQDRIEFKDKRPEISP
How it was run: as §1

[15] = target: T11, ELF5 (Homo sapiens, UniProt Q9UKW6-2 1-255)
T11 sequence: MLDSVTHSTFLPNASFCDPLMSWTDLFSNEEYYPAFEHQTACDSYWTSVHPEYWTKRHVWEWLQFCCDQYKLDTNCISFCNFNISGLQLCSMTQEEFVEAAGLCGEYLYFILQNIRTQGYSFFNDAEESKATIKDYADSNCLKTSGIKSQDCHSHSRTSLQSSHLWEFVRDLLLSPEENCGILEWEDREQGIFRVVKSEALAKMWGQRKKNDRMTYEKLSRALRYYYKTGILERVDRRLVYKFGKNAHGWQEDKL
How it was run: as §1

[16] = target: T12, ETV3 (Homo sapiens, UniProt P41162-2 1-143)
T12 sequence: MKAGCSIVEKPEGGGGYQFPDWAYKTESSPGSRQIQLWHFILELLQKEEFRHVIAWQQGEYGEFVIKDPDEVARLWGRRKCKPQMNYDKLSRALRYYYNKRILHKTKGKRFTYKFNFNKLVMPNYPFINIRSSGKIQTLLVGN
How it was run: as §1

[17] = target: ETV6 (Homo sapiens, UniProt P41212 1-452)
How it was run: as §1

ETV6, sequence (P41212 whole entry): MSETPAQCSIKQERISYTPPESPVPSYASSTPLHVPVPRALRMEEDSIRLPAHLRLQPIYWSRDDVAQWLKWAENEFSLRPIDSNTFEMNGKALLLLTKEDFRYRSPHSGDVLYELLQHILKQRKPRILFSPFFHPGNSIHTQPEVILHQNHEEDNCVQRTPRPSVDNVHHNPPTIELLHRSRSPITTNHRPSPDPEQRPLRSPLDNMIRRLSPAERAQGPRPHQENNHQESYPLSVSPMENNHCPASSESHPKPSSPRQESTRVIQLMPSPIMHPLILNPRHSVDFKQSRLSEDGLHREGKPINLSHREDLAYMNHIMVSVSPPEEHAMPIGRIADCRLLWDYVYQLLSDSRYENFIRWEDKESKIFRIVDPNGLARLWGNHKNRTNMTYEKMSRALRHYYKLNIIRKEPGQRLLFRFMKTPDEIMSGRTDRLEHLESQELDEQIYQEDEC
ETV1, sequence (P50549 whole entry): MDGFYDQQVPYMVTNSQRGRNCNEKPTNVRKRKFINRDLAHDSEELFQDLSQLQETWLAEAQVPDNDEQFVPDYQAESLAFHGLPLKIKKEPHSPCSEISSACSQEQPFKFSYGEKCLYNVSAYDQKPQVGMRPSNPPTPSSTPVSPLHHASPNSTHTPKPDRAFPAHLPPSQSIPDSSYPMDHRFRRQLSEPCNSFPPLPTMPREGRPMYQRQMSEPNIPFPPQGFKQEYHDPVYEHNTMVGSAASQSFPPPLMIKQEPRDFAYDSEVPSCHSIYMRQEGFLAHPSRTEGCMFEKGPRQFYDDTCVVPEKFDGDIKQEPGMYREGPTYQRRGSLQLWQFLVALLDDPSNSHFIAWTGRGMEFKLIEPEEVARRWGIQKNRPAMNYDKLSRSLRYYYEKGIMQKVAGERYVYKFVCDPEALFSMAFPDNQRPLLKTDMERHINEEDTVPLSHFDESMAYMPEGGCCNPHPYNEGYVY
ELF4, sequence (Q99607 whole entry): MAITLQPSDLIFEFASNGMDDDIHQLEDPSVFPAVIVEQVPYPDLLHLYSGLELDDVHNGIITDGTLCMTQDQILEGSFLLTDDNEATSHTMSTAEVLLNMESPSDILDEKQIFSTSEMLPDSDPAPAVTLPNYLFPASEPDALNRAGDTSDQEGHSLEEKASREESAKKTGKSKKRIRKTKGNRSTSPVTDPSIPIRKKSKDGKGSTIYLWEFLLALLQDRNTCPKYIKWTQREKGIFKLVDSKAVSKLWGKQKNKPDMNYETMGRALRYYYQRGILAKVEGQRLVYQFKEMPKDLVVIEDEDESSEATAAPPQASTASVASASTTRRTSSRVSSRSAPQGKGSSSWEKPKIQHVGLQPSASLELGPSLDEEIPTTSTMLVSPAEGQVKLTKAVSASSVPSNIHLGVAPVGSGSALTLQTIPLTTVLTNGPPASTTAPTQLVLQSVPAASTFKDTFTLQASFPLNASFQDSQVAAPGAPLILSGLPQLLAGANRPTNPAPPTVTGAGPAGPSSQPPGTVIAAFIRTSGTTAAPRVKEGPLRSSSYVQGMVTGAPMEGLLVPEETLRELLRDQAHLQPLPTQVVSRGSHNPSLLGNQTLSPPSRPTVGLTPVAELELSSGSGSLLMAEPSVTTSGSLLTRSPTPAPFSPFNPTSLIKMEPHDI
ETV5, sequence (P41161 whole entry): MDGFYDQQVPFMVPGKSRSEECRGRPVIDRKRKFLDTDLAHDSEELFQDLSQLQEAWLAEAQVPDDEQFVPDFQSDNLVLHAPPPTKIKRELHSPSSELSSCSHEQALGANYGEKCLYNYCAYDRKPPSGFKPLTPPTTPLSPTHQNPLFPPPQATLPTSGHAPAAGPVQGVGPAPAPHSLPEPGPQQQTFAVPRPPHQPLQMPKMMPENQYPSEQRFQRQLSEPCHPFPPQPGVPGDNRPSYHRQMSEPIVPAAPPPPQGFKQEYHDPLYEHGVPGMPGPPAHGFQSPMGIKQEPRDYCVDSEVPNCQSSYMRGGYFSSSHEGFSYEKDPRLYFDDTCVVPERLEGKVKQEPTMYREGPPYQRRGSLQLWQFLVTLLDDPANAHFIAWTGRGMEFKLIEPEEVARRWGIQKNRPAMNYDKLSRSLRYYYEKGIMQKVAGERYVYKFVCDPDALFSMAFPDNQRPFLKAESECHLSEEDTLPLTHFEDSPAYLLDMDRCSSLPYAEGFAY
CRX, sequence (O43186 whole entry): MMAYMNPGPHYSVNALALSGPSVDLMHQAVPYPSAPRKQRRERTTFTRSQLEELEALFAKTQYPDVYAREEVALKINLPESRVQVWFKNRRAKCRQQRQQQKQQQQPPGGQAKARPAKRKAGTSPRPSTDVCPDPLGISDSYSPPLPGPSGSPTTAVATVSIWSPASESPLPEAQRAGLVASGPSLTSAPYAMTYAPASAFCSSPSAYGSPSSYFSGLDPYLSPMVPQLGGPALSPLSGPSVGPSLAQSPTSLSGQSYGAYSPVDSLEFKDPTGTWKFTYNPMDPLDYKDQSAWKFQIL

| Sequence | binding signal [1] | binding signal [2] | binding signal [3] | binding signal [4] | binding signal [5] | binding signal [6] | binding signal [7] | binding signal [8] | binding signal [9] | binding signal [10] | binding signal [11] | binding signal [12] | binding signal [13] | binding signal [14] | binding signal [15] | binding signal [16] | binding signal [17] |
| --- | --- | --- | --- | --- | --- | --- | --- | --- | --- | --- | --- | --- | --- | --- | --- | --- | --- |
| TAGCGG | 1.12 fold enrichment (6-mer frequency, TF over GST control) | 1.13 fold enrichment (6-mer frequency, TF over GST control) | 1.04 fold enrichment (6-mer frequency, TF over GST control) | 1 fold enrichment (6-mer frequency, TF over GST control) | 1.06 fold enrichment (6-mer frequency, TF over GST control) | 1.19 fold enrichment (6-mer frequency, TF over GST control) | 1.02 fold enrichment (6-mer frequency, TF over GST control) | 1.26 fold enrichment (6-mer frequency, TF over GST control) | 1.05 fold enrichment (6-mer frequency, TF over GST control) | 1.1 fold enrichment (6-mer frequency, TF over GST control) | 1.12 fold enrichment (6-mer frequency, TF over GST control) | 1.13 fold enrichment (6-mer frequency, TF over GST control) | 1.1 fold enrichment (6-mer frequency, TF over GST control) | 1.12 fold enrichment (6-mer frequency, TF over GST control) | 1.12 fold enrichment (6-mer frequency, TF over GST control) | 1.09 fold enrichment (6-mer frequency, TF over GST control) | 1.12 fold enrichment (6-mer frequency, TF over GST control) |
| ACCTTG | 1.12 fold enrichment (6-mer frequency, TF over GST control) | 1.2 fold enrichment (6-mer frequency, TF over GST control) | 1.17 fold enrichment (6-mer frequency, TF over GST control) | 1.22 fold enrichment (6-mer frequency, TF over GST control) | 1.21 fold enrichment (6-mer frequency, TF over GST control) | 1.4 fold enrichment (6-mer frequency, TF over GST control) | 1.29 fold enrichment (6-mer frequency, TF over GST control) | 1.03 fold enrichment (6-mer frequency, TF over GST control) | 1.21 fold enrichment (6-mer frequency, TF over GST control) | 1.31 fold enrichment (6-mer frequency, TF over GST control) | 1.23 fold enrichment (6-mer frequency, TF over GST control) | 1.27 fold enrichment (6-mer frequency, TF over GST control) | 1.27 fold enrichment (6-mer frequency, TF over GST control) | 1.22 fold enrichment (6-mer frequency, TF over GST control) | 1.11 fold enrichment (6-mer frequency, TF over GST control) | 1.25 fold enrichment (6-mer frequency, TF over GST control) | 1.17 fold enrichment (6-mer frequency, TF over GST control) |
